This note sets out measurements from PubChem BioAssay (NCATS).

The structures appear in SMILES notation. Inconclusive results are not listed. Values without a mark were called inactive. The source made the active and inactive calls. Calls come from the whole dose curve; as a rule, active = well fitted curve in the direction sought with a large enough effect; inconclusive = small, poorly fitted or top-dose-only effect, or another doubt; inactive = no such curve, though single readings can be large; an effect the other way counts as inactive or inconclusive.

The subject of experiment [1] is NIH3T3. Nature of the experiment: Cytotoxic Profiling of Annotated Libraries Using Quantitative High-Throughput Screening (AID 1296008). Note: nearly all actives have a fitted effect of over 60% in size. Conditions: Five cell lines viability, CellTiter-Glo ATP luminescence, 48-72 h; max response: active compounds read low. An outline of the steps: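 Compounds were pin-transferred onto cells and incubated 48 or 72 hr at 37 degree Celsius, 95% humidity. CellTiter-Glo was added, plates sat 10 min at room temperature, then ATP-coupled luminescence was imaged as the viability read-out.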
(In general: Cellular ATP, detected with luciferase, serves as a proxy for viable cell number.)

The test system of experiment [2] is HEK293T. Description: qHTS assay to identify novel small-molecules to repurpose for Merkel cell carcinoma treatment (AID 1296009). Note: nearly all actives have a fitted effect of over 60% in size. Conditions: MCC and control cell lines, CellTiter-Glo viability, 72 h; at 44.8 µM (top of the series) unless noted. In outline:
(§1)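 Cells exposed to NPC (8-point) and MIPE (11-point) compound dilutions for 72 hr at 37 degree celsius; viability read by CellTiter-Glo luminescence, normalized to no-cell and DMSO in-plate controls.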
In general terms: In qHTS, concentration-response curves come from the screen itself.

Experiment [3] has as its system NIH3T3. The description is as above. As to conditions: MCC and control cell lines, CellTiter-Glo viability, 72 h; at 44.8 µM (top of the series) unless noted. An outline of the steps: as §1
In another experiment the test system is C33A. Nature of the experiment: Primary qHTS to identify gynecologic anti-cancer compounds using libraries of approved drugs and bioactive compounds (AID 1345084). Note: nearly all actives have a fitted effect of over 55% in size. Conditions: Gynecologic cancer cell panel viability, ATPlite luminescence, 48 h; series mostly up to 57.5 µM. An outline of the steps:
(§2)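 Cells, 1,000 per well, were allowed to settle for 16 h at 37 C before compound addition. Five concentrations were tested for 48 h, and viability was read by ATPlite luminescence after 15 min at room temperature.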

Another experiment deals with CAOV3. The experiment is described as above. As to conditions: Gynecologic cancer cell panel viability, ATPlite luminescence, 48 h; series mostly up to 57.5 µM. In outline: as §2
The next experiment deals with CASKI. Described as above. Conditions: Gynecologic cancer cell panel viability, ATPlite luminescence, 48 h; series mostly up to 57.5 µM. An outline of the steps: as §2
For the next experiment, the system named is Es-2. The experiment is described as above. Conditions: Gynecologic cancer cell panel viability, ATPlite luminescence, 48 h; series mostly up to 57.5 µM. An outline of the steps: as §2
The next experiment has as its system HeLa. Described as above. As to conditions: Gynecologic cancer cell panel viability, ATPlite luminescence, 48 h; series mostly up to 57.5 µM. In outline:
as §2

Experiment [4] deals with Hek293T. The description is as above. Conditions: Gynecologic cancer cell panel viability, ATPlite luminescence, 48 h, control line for the selectivity index; series mostly up to 57.5 µM. An outline of the steps: as §2
The next experiment deals with JEG-3. Described as above. Conditions: Gynecologic cancer cell panel viability, ATPlite luminescence, 48 h; series mostly up to 57.5 µM. In outline:
as §2

For another experiment, the system named is OV90. The description is as above. As to conditions: Gynecologic cancer cell panel viability, ATPlite luminescence, 48 h; series mostly up to 57.5 µM. An outline of the steps:
as §2

The subject of another experiment is PA-1. The experiment is described as above. Conditions: Gynecologic cancer cell panel viability, ATPlite luminescence, 48 h; series mostly up to 57.5 µM. In outline: as §2
A further experiment has as its system SKOV3. Described as above. Conditions: Gynecologic cancer cell panel viability, ATPlite luminescence, 48 h; series mostly up to 57.5 µM. In outline:
as §2

Another experiment has as its system MCC-13. Description: qHTS assay to identify novel small-molecules to repurpose for Merkel cell carcinoma treatment (AID 1296009). Note: nearly all actives have a fitted effect of over 60% in size. As to conditions: MCC and control cell lines, CellTiter-Glo viability, 72 h; series mostly up to 46 µM. In outline:
as §1

The subject of another experiment is MCC-26. Described as above. As to conditions: MCC and control cell lines, CellTiter-Glo viability, 72 h; series mostly up to 46 µM. In outline: as §1
The subject of the next experiment is MKL-1. Described as above. As to conditions: MCC and control cell lines, CellTiter-Glo viability, 72 h; series mostly up to 46 µM. In outline:
as §1

A further experiment relates to MKL-2. The experiment is described as above. Conditions: MCC and control cell lines, CellTiter-Glo viability, 72 h; series mostly up to 46 µM. In outline:
as §1

The subject of another experiment is UISO. The experiment is described as above. Conditions: MCC and control cell lines, CellTiter-Glo viability, 72 h; series mostly up to 46 µM. An outline of the steps:
as §1

For the next experiment, the system named is WaGa. The experiment is described as above. Conditions: MCC and control cell lines, CellTiter-Glo viability, 72 h; series mostly up to 46 µM. In outline: as §1
% is set by controls: 0 for no effect and ±100 for the full control effect; potency is the fitted concentration of half-maximal effect.

On to `C[C@H](O)[C@H](O)[C@H]1CNc2nc(N)[nH]c(=O)c2N1`, for which the call in the experiment on NIH3T3 [1], in the experiment on HEK293T [2] and in the experiment on NIH3T3 [3] was inactive. For the same molecule, the Potency entry with C33A, with CAOV3, in the experiment on CASKI, in the experiment with Es-2, in the experiment with HeLa and with Hek293T [4] was “inactive” throughout. Besides, the Potency result in the experiment with JEG-3, in the experiment on OV90, with PA-1 and in the experiment on SKOV3 was “inactive” each time.

`C/C(=N\O)c1ccc(OCC(=O)N2CCCCC2)cc1`: the max response in the experiment with NIH3T3 [1] is -0.0363%. Further, the Potency entry in the experiment with MCC-13, with MCC-26, in the experiment on MKL-1, with MKL-2, in the experiment on UISO and in the experiment on WaGa was “inactive” in each case. For the same molecule, the Potency result in the experiment on C33A, with CASKI, in the experiment on HeLa, in the experiment with Hek293T [4] and in the experiment with PA-1 was “inactive” each time.

Regarding `O=C(OCc1ccccc1)c1ccccc1`, the max response in the experiment on NIH3T3 [1] is 0.848%. The Potency entry with MCC-13, with MKL-1, with MKL-2, in the experiment on UISO, with WaGa and in the experiment on C33A was “inactive” in each case. Further, the Potency entry with CAOV3, with CASKI, with Es-2, in the experiment on HeLa, with Hek293T [4] and in the experiment with JEG-3 was “inactive” each time. Moreover, the Potency result in the experiment with OV90, with PA-1 and with SKOV3 was “inactive” each time.

For the molecule `Cc1c(C(=O)O)c(O)cc2c1C(=O)c1c(O)c([C@@H]3O[C@H](CO)[C@@H](O)[C@H](O)[C@H]3O)c(O)c(O)c1C2=O`, the max response with NIH3T3 [1] is -21.1%. The Potency entry with MCC-13, in the experiment on MKL-1, in the experiment with MKL-2, with UISO, in the experiment on WaGa and in the experiment with C33A was “inactive” throughout. The Potency entry with CASKI, with Es-2, with HeLa, in the experiment on Hek293T [4], in the experiment with JEG-3 and in the experiment with PA-1 was “inactive” each time. Besides, the Potency entry with SKOV3 is “inactive”.

`CCOc1ccc2nc(S(N)(=O)=O)sc2c1`: the molecule was classed as inactive in the experiment on NIH3T3 [1] and with NIH3T3 [3]. Besides, the Potency result with MCC-13, in the experiment on MCC-26, in the experiment on MKL-1, with MKL-2, in the experiment on WaGa and in the experiment with C33A was “inactive” throughout. In addition, the Potency entry in the experiment with CASKI, with Es-2, with HeLa, with Hek293T [4], in the experiment with JEG-3 and in the experiment on OV90 was “inactive” each time. Besides, in the experiment on PA-1, the Potency result is “inactive”.

For the molecule `[O-][n+]1ccccc1SSc1cccc[n+]1[O-]`, the Potency was 164 nM (active) in the experiment on NIH3T3 [1]; 326 nM (active) with MCC-13; 231 nM (active) in the experiment on MKL-1; 580 nM (active) in the experiment with MKL-2; 92 nM (active) with UISO; 517 nM (active) in the experiment on WaGa. The Potency is 1120 nM (active) in the experiment on C33A; 2820 nM (active) in the experiment with CAOV3; 2510 nM (active) in the experiment on CASKI; 1000 nM (active) in the experiment with Es-2; 501 nM (active) in the experiment on Hek293T [4]; 2000 nM (active) in the experiment with JEG-3. For the same molecule, the Potency in the experiment with OV90 is 1780 nM (active); in the experiment on PA-1, 1260 nM (active); in the experiment on SKOV3 it was 794 nM (active). The Potency result in the experiment with HeLa is “inactive”.

Consider `CN(C)[C@@H]1C(=O)C(C(=O)NCN2CCCC2)=C(O)[C@@]2(O)C(=O)C3=C(O)c4c(O)cccc4[C@@](C)(O)C3C[C@@H]12` (some centres not stated), for which the max response in the experiment with NIH3T3 [1] was 1.26%. In addition, the Potency entry in the experiment on MCC-13, with MKL-1, in the experiment with MKL-2, in the experiment on UISO, in the experiment with WaGa and in the experiment on C33A was “inactive” in each case. The Potency result in the experiment on CAOV3, in the experiment with CASKI, in the experiment on Es-2, in the experiment with HeLa, with Hek293T [4] and in the experiment with JEG-3 was “inactive” in each case. For the same molecule, the Potency result in the experiment on OV90, in the experiment on PA-1 and in the experiment on SKOV3 was “inactive” throughout.

For the molecule `CCCCC1C(=O)N(c2ccccc2)N(c2ccc(O)cc2)C1=O` (configuration not stated), the Potency with NIH3T3 [1] was 15000 nM (active); in the experiment on MCC-13 it was 9440 nM (active); in the experiment with MKL-1, 1500 nM (active); with MKL-2 it was 596 nM (active); in the experiment with UISO, 6680 nM (active); in the experiment with WaGa it was 2990 nM (active). Besides, the Potency entry with MCC-26, in the experiment on CASKI, in the experiment with HeLa and in the experiment with JEG-3 was “inactive” in each case.
